Each structure is given as a SMILES string. The panel holds about 83,000 compounds, 20% with a hit somewhere; the sample as a whole holds those more often.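 Cell lines were cultured in 96-well plates, exposed to a single compound concentration, and assessed for percent growth 48 hours later.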 Unmarked numbers belong to inactive results. Calls of active or inactive are those of the source. Rule for the calls: active = growth percent below 10; inactive = the rest.

Some test systems named below: NCI-H23 lung; NCI-H226 lung; NCI-H322M lung; HOP-62 NSCLC; NCI-H460 lung; HOP-92 NSCLC; NCI-H522 lung; A549/ATCC NSCLC; 786-0 renal; COLO 205 colon; DU-145 prostate; K-562 leukemia; MALME-3M melanoma; MDA-MB-231 breast; RXF 393 renal; SF-268 CNS; SF-295 CNS; SF-539 CNS; UACC-257 melanoma; M14 melanoma.
Common to all, as to assay: NCI-60 one-dose screen, 48 h (100 = growth as untreated, 0 = no growth, -100 = all killed)
Holding throughout (conditions): 10 µM unless noted

For `CN(C[C@H]1Cc2c(cccc2N2CCN(c3ncccn3)CC2)CN1)[C@H]1CCCc2cccnc21`, the growth was 45.5% in the experiment on NCI-H23 lung; 39.4% with NCI-H226 lung; 50.3% in the experiment on NCI-H322M lung; 17.2% in the experiment on HOP-62 NSCLC; 20.7% in the experiment with NCI-H460 lung; 27.4% with HOP-92 NSCLC. In addition, the growth in the experiment with NCI-H522 lung is 52.6%; in the experiment with A549/ATCC NSCLC it was 25.7%; in the experiment on 786-0 renal, 39.5%; with COLO 205 colon, 10.2%; with DU-145 prostate, 55%; with K-562 leukemia, 8.04% (active). In addition, the growth is 82.7% in the experiment on MALME-3M melanoma; 52.9% in the experiment with MDA-MB-231 breast; 57.6% with RXF 393 renal; 60% in the experiment on SF-268 CNS; 44.4% in the experiment on SF-295 CNS; 55.5% with SF-539 CNS. Further, the growth was 55.1% in the experiment on UACC-257 melanoma and 53.7% with M14 melanoma.
For `COc1ccc(S(=O)(=O)NCCCNc2nccc(-c3c(-c4cccc([N+](=O)[O-])c4)nc4sccn34)n2)cc1`, the growth is 47.3% in the experiment with NCI-H23 lung; 34.8% in the experiment with NCI-H226 lung; 67.6% in the experiment on NCI-H322M lung; 61% in the experiment on HOP-62 NSCLC; 44.4% in the experiment with NCI-H460 lung; 82.1% in the experiment on HOP-92 NSCLC. Moreover, the growth is 32.4% with NCI-H522 lung; 52.2% with A549/ATCC NSCLC; 66.6% with 786-0 renal; 36.4% with COLO 205 colon; 51.6% in the experiment with DU-145 prostate; 28.7% in the experiment on K-562 leukemia. Also, the growth in the experiment with MALME-3M melanoma was 58%; in the experiment on MDA-MB-231 breast it was 59.5%; in the experiment on RXF 393 renal, 67.1%; in the experiment with SF-268 CNS, 49%; with SF-295 CNS, 43.7%; in the experiment on SF-539 CNS, 75.6%. Also, the growth in the experiment with UACC-257 melanoma is 53%; in the experiment on M14 melanoma, 41.6%.
As for `COc1ccc(-c2c(-c3cc(OC)c4c(c3)OCO4)noc2N)cc1`, the growth was 40.6% with NCI-H23 lung; 22.8% in the experiment with NCI-H226 lung; 51.1% in the experiment with NCI-H322M lung; 10.3% in the experiment with HOP-62 NSCLC; 4.43% (active) with NCI-H460 lung; 35.4% in the experiment on HOP-92 NSCLC. The growth in the experiment on NCI-H522 lung is 4.5% (active); in the experiment on A549/ATCC NSCLC, 13.3%; in the experiment with 786-0 renal it was 14.5%; in the experiment with COLO 205 colon, -88.9% (active); in the experiment with DU-145 prostate it was -7.24% (active); in the experiment with K-562 leukemia, 8.5% (active). The growth in the experiment with MALME-3M melanoma is 54.4%; in the experiment on MDA-MB-231 breast, -3.97% (active); in the experiment on RXF 393 renal, 8.2% (active); in the experiment on SF-268 CNS, 16.6%; in the experiment on SF-295 CNS, 2.31% (active); with SF-539 CNS it was 0.998% (active). For the same molecule, the growth with UACC-257 melanoma is 74.6%; with M14 melanoma, 12%.
`COc1ccc(CN2CCc3c(Sc4ccccc4)nc(N)nc3C2=O)c(OC)c1`: the growth was 49% in the experiment with NCI-H23 lung; 67.6% in the experiment with NCI-H226 lung; 67.9% with NCI-H322M lung; 86.2% in the experiment with HOP-62 NSCLC; 64.6% in the experiment with NCI-H460 lung; -11.4% (active) in the experiment on HOP-92 NSCLC. For the same molecule, the growth in the experiment with NCI-H522 lung was 21.3%; with A549/ATCC NSCLC, 60.5%; in the experiment with 786-0 renal it was 62.4%; with COLO 205 colon it was 80.2%; in the experiment on DU-145 prostate, 77.4%; in the experiment with K-562 leukemia it was 48.3%. In addition, the growth in the experiment with MALME-3M melanoma was 38.9%; in the experiment with MDA-MB-231 breast, 69%; in the experiment on RXF 393 renal, 44.4%; in the experiment on SF-268 CNS, 67.3%; in the experiment on SF-295 CNS, 69.6%; in the experiment on SF-539 CNS it was 66.5%. In addition, the growth in the experiment with UACC-257 melanoma is 50.5%; in the experiment on M14 melanoma it was 61.7%.
Regarding `COc1ccc(-c2ccc(C)n2-c2ccc(-c3nc4ccccc4s3)cc2)cc1`, the growth in the experiment on NCI-H23 lung is 81.4%; in the experiment on NCI-H226 lung, 85.2%; in the experiment with NCI-H322M lung, 98.2%; in the experiment on HOP-62 NSCLC, 87.6%; in the experiment on NCI-H460 lung it was 88.8%; in the experiment on HOP-92 NSCLC, 86.2%. The growth in the experiment on NCI-H522 lung was 89.4%; in the experiment with A549/ATCC NSCLC, 85.6%; in the experiment with 786-0 renal, 100%; in the experiment on COLO 205 colon, 94%; with DU-145 prostate, 104%; with K-562 leukemia, 91.6%. Also, the growth in the experiment on MALME-3M melanoma is 108%; in the experiment on MDA-MB-231 breast, 68.4%; in the experiment with RXF 393 renal it was 94.7%; in the experiment with SF-268 CNS it was 96%; in the experiment on SF-295 CNS, 86.5%; in the experiment on SF-539 CNS, 99.3%. In addition, the growth with UACC-257 melanoma is 109%; in the experiment with M14 melanoma, 103%.
Consider `COc1cc(/C=C/C(=O)N2CCN(C(=O)/C=C/c3cc(OC)c(OC)c(OC)c3)CC2)cc(OC)c1OC`, for which the growth is 104% in the experiment with NCI-H23 lung; 100% with NCI-H226 lung; 113% with NCI-H322M lung; 102% in the experiment with HOP-62 NSCLC; 104% in the experiment on NCI-H460 lung; 99.7% in the experiment with HOP-92 NSCLC. Further, the growth in the experiment with NCI-H522 lung was 87.5%; with A549/ATCC NSCLC, 105%; in the experiment on 786-0 renal, 96.8%; with COLO 205 colon, 109%; in the experiment with DU-145 prostate, 109%; in the experiment on K-562 leukemia it was 98.7%. The growth is 127% in the experiment with MALME-3M melanoma; 82.7% in the experiment on MDA-MB-231 breast; 121% in the experiment on RXF 393 renal; 118% in the experiment with SF-268 CNS; 122% with SF-295 CNS; 103% with SF-539 CNS. Further, the growth in the experiment with UACC-257 melanoma was 94.3%; in the experiment with M14 melanoma, 97.1%.
As to `CC(C)(C)N1CCC1C(N)=O` (stereo not given), the growth is 86% in the experiment with NCI-H23 lung; 118% in the experiment with NCI-H226 lung; 125% with NCI-H322M lung; 96.8% in the experiment with HOP-62 NSCLC; 104% with NCI-H460 lung; 100% in the experiment on HOP-92 NSCLC. Besides, the growth with NCI-H522 lung is 172%; with A549/ATCC NSCLC it was 99%; in the experiment on 786-0 renal, 29.6%; in the experiment with COLO 205 colon, 106%; with DU-145 prostate, 108%; with K-562 leukemia, 97.7%. Besides, the growth with MALME-3M melanoma was 90.3%; in the experiment on MDA-MB-231 breast, 112%; in the experiment with RXF 393 renal, 103%; in the experiment on SF-268 CNS it was 102%; with SF-295 CNS, 106%; in the experiment on SF-539 CNS it was 97.7%. The results for the growth with UACC-257 melanoma and in the experiment on M14 melanoma were 96% and 78.6%, respectively.
As to `O=c1cc/c(=N\Nc2ccccc2)c(=O)/c1=N/Nc1ccccc1`, the growth in the experiment on NCI-H23 lung was 93.9%; in the experiment with NCI-H226 lung it was 108%; in the experiment with NCI-H322M lung, 93.7%; in the experiment with HOP-62 NSCLC it was 84.8%; in the experiment with NCI-H460 lung, 95.7%; in the experiment with HOP-92 NSCLC it was -1.02% (active). The growth in the experiment with NCI-H522 lung was 110%; in the experiment on A549/ATCC NSCLC it was 123%; in the experiment with 786-0 renal it was 112%; in the experiment on COLO 205 colon, 137%; with DU-145 prostate, 106%; in the experiment with K-562 leukemia it was 105%. Further, the growth was 119% with MALME-3M melanoma; 100% in the experiment on MDA-MB-231 breast; 121% in the experiment on RXF 393 renal; 90.5% in the experiment with SF-268 CNS; 122% in the experiment with SF-295 CNS; 94.6% in the experiment on SF-539 CNS. The growth with UACC-257 melanoma was 137%; in the experiment on M14 melanoma it was 82.2%.
